# Assay outcomes (PubChem)
# aSyn UTR act – Activators via SNCA 5'UTR binding, MLPCN. 7.1% of 300,000 active. activity score, % (tested at 7.5 µM), hits read low. AID 1814. alpha-synuclein 5'UTR reporter, activators screen; in the data active = activity score below about -60%
# Starred values were filed as active, the others as inactive. Only a sample is shown.
SMILES,aSyn UTR act
COc1ccc(Cn2c(C3CC3)nc3ccc(NC(=O)c4cccnc4)cc3c2=O)cc1,-176*
Clc1ccc(/C=C/c2nc3ccccc3[nH]2)cc1,61
Cc1ccc(NC(=O)C2CCC(CNc3c(N4CCC(C)CC4)c(=O)c3=O)CC2)cc1F (stereo not given),61
O=C(N/N=C\c1cccc(Cl)c1)c1n[nH]c2c1CCCC2,-152*
Cc1ccc(-c2onc3ccc(Cl)cc23)cc1,-63*
CCOC(=O)c1ccc2c(c1)NCc1cccc(OC)c1O2,-129*
Cc1cc(C)cc(NC(=O)c2sc3nc(C)cc(C)c3c2N)c1,-136*
O=C(Nc1cccc(O)c1)c1c(O)c2ccccc2[nH]c1=O,-92*
COc1ccc(-c2cn3c(C)c(C(=O)Nc4cccc(NC(C)=O)c4)sc3n2)cc1,-100*
COc1cc(NC(=O)c2ccccc2F)ccc1NC(=O)c1cc2ccccc2o1,-67*
CCc1ccc(NC(=O)c2nc(S(=O)(=O)Cc3ccccc3)ncc2Cl)cc1,91
COc1cc2cccc(OC)c(=O)c2c(O)c1OC,-70*
COc1ccc(NC(=O)C(=S)NC2CCCCC2)cc1,-125*
COc1ccc(Cl)cc1NC(=O)c1cc(-c2ccccc2O)n[nH]1,-118*
N/C(=N\OC(=O)CCC1CCCC1)c1ccccn1,-133*
CCOc1ccc(NC(=S)NC(=O)c2ccco2)cc1,-250*
O=C1C(Cl)=C(NCC2CCCO2)C(=O)N1CCc1ccccc1 (stereo not given),-183*
Cc1sc(NC(=O)COc2ccccc2)c(C#N)c1C,-91*
CSc1ccccc1OCc1cc(C(=O)N(C)Cc2ccc3nsnc3c2)no1,-160*
COCc1cc(CN2CCCC2)c(O)c2ncccc12,59
COc1ccc(/C=C/c2ccncc2)cc1,-96*
O=C(/C=C/c1ccc2c(c1)OCO2)c1ccccn1,-140*
COc1ccc(C(=O)NCCc2ccccc2)cc1OC,-97*
Cc1cc(OCC(=O)N(C)C2CCCCC2)cc(C)c1Cl,-68*
CC1(C)CC(=O)/C(=N/Nc2ccc(Cl)cc2)CO1,-230*
SMILES,aSyn UTR act
O=C(c1cc2c(s1)-c1ccccc1OC2)N1CCc2ccccc2C1,-89*
Cc1cc(NC(=O)C(Cl)c2ccccc2)no1 (stereo not given),-74*
Cc1cccc(Nc2nc(-c3ccc4c(c3)OCCO4)cs2)c1,-203*
[O-]/[N+](=C/c1cccnc1)c1ccc(Br)cc1,-95*
Cn1c(=NC(=O)c2ccccc2[N+](=O)[O-])sc2cccc(F)c21,-110*
CC(C)CN1CCN(Cc2cnc(-c3ccc(Cl)cc3)nc2)CC1CCO (stereo not given),-78*
CCOC(=O)c1cc(-c2ccc3c(c2)OCCO3)n[nH]1,-174*
COc1cccc(NC2SC(=O)N(c3ccccc3)C2=O)c1 (stereo not given),-97*
CN1CCC(=NNc2ncnc3sc4c(c23)CCCC4)CC1,-82*
Cc1ccc(N=Nc2c(O)[nH]c3ccc(F)cc23)cc1,-137*
CCc1ccc(CNc2ccc3c(c2)ncn3CC)cc1,-177*
COc1ccc(-c2noc(N(C)CC(=O)Nc3cccc(C(F)(F)F)c3)n2)cc1,-76*
Cc1ccc(OCC(=O)Nc2cccc(O)c2)cc1C,-172*
COc1cc(/C=C2\C=CC(=O)O2)cc(OC)c1,-65*
Cc1csc(SCc2nnc(-c3ccccc3Br)o2)n1,-88*
CCCn1c(=O)c2ccccc2n2c(SCc3nc4ccccc4s3)nnc12,-160*
COc1ccc(-c2cc(C(=O)Nc3ccc(C)c(C)c3)no2)cc1,-124*
O=c1[nH]c2ccc(NCc3ccc(OCc4ccccc4Cl)cc3)cc2[nH]1,-80*
N/C(=N\OC(=O)c1cccc(C(F)(F)F)c1)c1cnccn1,-81*
COc1ccc(-c2nc(-c3cccs3)no2)cc1,83
O=C(NCc1cccs1)c1cc(-c2ccc(O)cc2)on1,-157*
O=C(COc1ccccc1)N1CCc2ccccc21,-167*
COc1ccc(C2=NN(S(C)(=O)=O)C(c3ccc4nccnc4c3)C2)cc1 (stereo not given),-150*
Cc1nn(C)cc1CNC(=O)Nc1cccc(Cl)c1,-169*
O=C(NC(=O)c1csnn1)Nc1ccccc1Cl,-103*
SMILES,aSyn UTR act
CCOC(=O)CCSc1nc(C)c2cc(C)ccc2n1,-87*
O=C(NCc1cccnc1)/C(=C/c1ccc(-c2cccc(Cl)c2)o1)S(=O)(=O)c1ccccc1,-193*
Cn1ccnc1SCC(=O)c1c[nH]c2ccccc12,-160*
CC(=O)c1sc(NC(=O)C2COc3ccccc3O2)nc1C (stereo not given),62
Cc1c(OCC(=O)Nc2cccnc2)ccc2c3c(c(=O)oc12)CCC3,58
S=C1SCN(Cc2cccnc2)CN1Cc1cccnc1,-86*
C=CCc1ccc(OCCOc2cccc3ccc(C)nc23)c(OC)c1,-69*
O=C(Nc1nc2ccsc2c(=O)s1)c1ccco1,-130*
CCc1cccc(NC(=O)c2ccc3c(=O)n4c(nc3c2)CCCCC4)c1,-127*
O=C(NNC(=O)c1ccccc1O)c1ccco1,-82*
O=C1CS/C(=N/N=C/c2ccccc2)N1Cc1ccco1,-81*
Nc1ccc(-c2nc3c(Cl)cc(N)cc3[nH]2)cc1,85
C/C(=N\NC(=O)c1ccccc1O)c1ccc(Br)s1,-162*
Cc1cc(C(=O)Nc2ccc3c(c2)OCO3)no1,-107*
O=c1cccccc1NN=C1CCCCC1,-69*
O=C(Nc1cccc2cccnc12)c1ccc(Cl)cc1,-76*
COc1ccc(/C=C/C(=O)Nc2ccccc2C(=O)N2CCCC2)cc1,-86*
O=[N+]([O-])c1nn(-c2ccccc2)n(O)c1=NC1CCN(Cc2ccccc2)CC1,76
Oc1c(N=NC(=S)Nc2ccccc2F)c2ccccc2n1Cc1ccc(Cl)cc1,70
COc1ccccc1OCC(=O)NC1CCCCCC1,-76*
Cc1ccc(/C(N)=N/OC(=O)N2CCOCC2)cc1,-62*
Cc1ccc(C(=O)NC2=NCCS2)cc1,-118*
COC(=O)c1c(NC(=O)c2ccccc2)sc2c1CC(C)(C)OC2,-69*
Cc1csc(NC(=O)c2ccc(Br)s2)n1,-102*
CCN(Cc1ccccc1)S(=O)(=O)c1ccc(C(=O)Nc2nnc(-c3ccccc3OC)o2)cc1,67
SMILES,aSyn UTR act
CCCCN1CC(O)=C(c2nc3ccccc3s2)C1=N,-167*
CCOC(=O)c1c(C)[nH]c(C(=O)N/N=C/c2cccc(OC)c2)c1C,-104*
CC(=O)Nc1ccc(NC(=O)Nc2cccc(Cl)c2)cc1,-79*
O=C(OCc1ccccn1)c1ccc(COc2ccc3ccccc3c2)o1,-104*
Cc1[nH]n(-c2ccccc2)c(=O)c1N=Nc1ccccc1O,50
CC(C)OC(=O)c1ccc(N2CCN(c3ccccc3F)CC2)nc1,-68*
Cn1cc(C(=O)N/N=C/C(Br)=C\c2ccccc2)ccc1=O,-83*
CCCCC1(C)Nc2ccccc2-c2nc3ccccc3n21 (stereo not given),-146*
CCn1cc(Br)c(C(=O)Nc2ccc(F)c(Cl)c2)n1,-110*
O=C(COc1ccccc1)NCCSCc1ccccc1Cl,-64*
COc1ccc(-c2nc3cccc(C)n3c2NCC2CCCO2)cc1O (stereo not given),-99*
CCOC(=O)c1ccc(NC(=O)Nc2ccccn2)cc1,-90*
COc1ccc(Nc2cnn(-c3nc4ccccc4s3)c(=O)c2Cl)cc1,-139*
CCCn1nnc(NC(=O)c2cccc(Cl)c2)n1,-64*
